Drawing on ChEMBL document CHEMBL1961873, “Compounds: GSK PKIS; Assays: Nanosyn kinase panel” (2012), this text covers inhibition for seven molecules.

Test [1] addresses Serine/threonine-protein kinase pim-2 (Homo sapiens) (UniProt Q9P1W9). The note with it: at 1 µM.
The target in test [2] is Serine/threonine-protein kinase pim-3 (Homo sapiens) (UniProt Q86V86). As to conditions: at 0.1 µM.
Test [3] has the same target. The note with it: at 1 µM.
For test [4], the target named is T1, MAP kinase-activated protein kinase 5 (Homo sapiens) (UniProt Q8IW41).
T1 sequence (whole entry): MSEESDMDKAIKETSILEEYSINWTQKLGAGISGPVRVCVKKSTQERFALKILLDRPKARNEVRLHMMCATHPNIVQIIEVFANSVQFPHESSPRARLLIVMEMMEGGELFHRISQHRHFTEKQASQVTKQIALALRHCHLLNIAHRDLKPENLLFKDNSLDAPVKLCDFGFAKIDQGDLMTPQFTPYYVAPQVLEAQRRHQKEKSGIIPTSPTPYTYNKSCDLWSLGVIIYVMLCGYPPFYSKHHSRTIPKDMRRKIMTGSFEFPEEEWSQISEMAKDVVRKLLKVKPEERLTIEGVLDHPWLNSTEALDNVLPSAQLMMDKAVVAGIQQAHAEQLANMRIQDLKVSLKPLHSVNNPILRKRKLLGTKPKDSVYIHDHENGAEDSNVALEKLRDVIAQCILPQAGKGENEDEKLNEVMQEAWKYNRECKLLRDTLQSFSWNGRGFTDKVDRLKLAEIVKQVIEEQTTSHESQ
As to conditions: at 0.1 µM.

For test [5], the target named is T1, MAP kinase-activated protein kinase 5 (Homo sapiens). As to conditions: at 1 µM.
The target of test [6] is Serine/threonine-protein kinase SIK1 (Homo sapiens) (UniProt P57059). The note with it: at 0.1 µM.
Chain of Serine/threonine-protein kinase SIK1 (Homo sapiens) (P57059 whole entry): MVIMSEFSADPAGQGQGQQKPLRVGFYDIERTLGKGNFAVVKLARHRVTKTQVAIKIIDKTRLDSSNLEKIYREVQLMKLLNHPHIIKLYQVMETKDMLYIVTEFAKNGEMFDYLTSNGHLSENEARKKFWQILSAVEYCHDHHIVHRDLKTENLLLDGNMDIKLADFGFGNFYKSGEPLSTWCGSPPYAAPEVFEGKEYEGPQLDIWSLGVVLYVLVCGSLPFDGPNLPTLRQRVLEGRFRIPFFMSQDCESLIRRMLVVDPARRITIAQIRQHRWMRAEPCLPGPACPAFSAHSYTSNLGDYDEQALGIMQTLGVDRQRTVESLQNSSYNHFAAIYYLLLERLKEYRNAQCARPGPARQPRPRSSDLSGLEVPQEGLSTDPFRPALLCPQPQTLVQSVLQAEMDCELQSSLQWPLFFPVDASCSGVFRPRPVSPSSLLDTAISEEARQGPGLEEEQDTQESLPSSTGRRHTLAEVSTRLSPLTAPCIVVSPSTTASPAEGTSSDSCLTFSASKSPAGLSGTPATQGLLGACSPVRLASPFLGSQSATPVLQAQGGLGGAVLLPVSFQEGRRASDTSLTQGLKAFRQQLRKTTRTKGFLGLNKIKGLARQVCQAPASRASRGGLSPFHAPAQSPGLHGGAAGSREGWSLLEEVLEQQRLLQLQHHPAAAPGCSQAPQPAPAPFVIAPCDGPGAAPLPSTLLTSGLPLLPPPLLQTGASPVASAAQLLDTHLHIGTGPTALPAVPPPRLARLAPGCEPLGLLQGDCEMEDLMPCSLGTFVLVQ
For test [7] the target is unchanged. The note with it: at 1 µM.
For test [8], the target named is Serine/threonine-protein kinase SIK2 (Homo sapiens) (UniProt Q9H0K1). The note with it: at 0.1 µM.
Chain of Serine/threonine-protein kinase SIK2 (Homo sapiens) (Q9H0K1 whole entry, looked up): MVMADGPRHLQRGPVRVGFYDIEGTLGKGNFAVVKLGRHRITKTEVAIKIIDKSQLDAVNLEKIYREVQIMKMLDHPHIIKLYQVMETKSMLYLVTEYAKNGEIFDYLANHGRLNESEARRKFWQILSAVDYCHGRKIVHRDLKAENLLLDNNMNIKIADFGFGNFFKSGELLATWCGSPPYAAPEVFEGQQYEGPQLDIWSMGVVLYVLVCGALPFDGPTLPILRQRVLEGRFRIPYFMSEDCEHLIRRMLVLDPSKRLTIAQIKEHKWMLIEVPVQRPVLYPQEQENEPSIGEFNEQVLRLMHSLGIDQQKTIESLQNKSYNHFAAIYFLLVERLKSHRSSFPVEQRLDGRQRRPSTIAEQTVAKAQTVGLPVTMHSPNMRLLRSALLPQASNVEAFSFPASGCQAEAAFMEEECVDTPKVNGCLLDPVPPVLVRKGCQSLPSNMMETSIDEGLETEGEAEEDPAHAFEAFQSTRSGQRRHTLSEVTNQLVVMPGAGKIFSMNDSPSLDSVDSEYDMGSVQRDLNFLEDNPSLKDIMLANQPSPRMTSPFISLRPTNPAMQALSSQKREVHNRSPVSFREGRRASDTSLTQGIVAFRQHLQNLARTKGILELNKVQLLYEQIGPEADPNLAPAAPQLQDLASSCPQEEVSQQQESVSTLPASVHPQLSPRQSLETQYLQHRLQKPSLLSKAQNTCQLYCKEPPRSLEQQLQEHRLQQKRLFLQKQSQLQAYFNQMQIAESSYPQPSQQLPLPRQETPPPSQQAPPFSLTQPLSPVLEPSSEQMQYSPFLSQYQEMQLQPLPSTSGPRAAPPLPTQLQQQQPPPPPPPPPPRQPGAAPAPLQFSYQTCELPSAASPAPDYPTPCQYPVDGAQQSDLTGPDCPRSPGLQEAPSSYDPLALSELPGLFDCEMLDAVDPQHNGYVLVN
Test [9] has the same target. As to conditions: at 1 µM.
For test [10], the target named is T2, Serine/threonine-protein kinase TBK1 (Homo sapiens) (UniProt Q9UHD2).
T2 sequence (whole entry): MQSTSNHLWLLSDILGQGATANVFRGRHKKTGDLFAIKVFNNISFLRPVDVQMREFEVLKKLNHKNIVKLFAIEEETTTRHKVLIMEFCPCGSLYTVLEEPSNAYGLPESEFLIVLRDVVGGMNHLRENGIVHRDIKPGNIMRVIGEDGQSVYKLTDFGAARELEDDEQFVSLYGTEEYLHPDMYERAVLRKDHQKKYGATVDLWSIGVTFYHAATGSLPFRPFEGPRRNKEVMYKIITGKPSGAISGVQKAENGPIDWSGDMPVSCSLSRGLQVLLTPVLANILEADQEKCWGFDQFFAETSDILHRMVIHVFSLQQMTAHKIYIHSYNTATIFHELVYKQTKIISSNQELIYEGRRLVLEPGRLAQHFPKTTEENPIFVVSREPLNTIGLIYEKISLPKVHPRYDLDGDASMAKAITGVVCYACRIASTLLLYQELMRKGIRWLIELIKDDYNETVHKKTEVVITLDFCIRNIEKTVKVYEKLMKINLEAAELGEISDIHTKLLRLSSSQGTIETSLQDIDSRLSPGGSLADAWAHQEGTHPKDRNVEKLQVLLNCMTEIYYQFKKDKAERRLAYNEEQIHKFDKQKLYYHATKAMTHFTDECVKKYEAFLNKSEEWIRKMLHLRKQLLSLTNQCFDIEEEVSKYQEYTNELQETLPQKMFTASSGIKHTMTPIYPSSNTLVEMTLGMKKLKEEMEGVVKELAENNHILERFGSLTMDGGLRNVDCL
As to conditions: at 0.1 µM.

Test [11] concerns the target T2, Serine/threonine-protein kinase TBK1 (Homo sapiens). The note with it: at 1 µM.
Test [12] deals with T3, Testis-specific serine/threonine-protein kinase 1 (Homo sapiens) (UniProt Q9BXA7).
T3 sequence (whole entry): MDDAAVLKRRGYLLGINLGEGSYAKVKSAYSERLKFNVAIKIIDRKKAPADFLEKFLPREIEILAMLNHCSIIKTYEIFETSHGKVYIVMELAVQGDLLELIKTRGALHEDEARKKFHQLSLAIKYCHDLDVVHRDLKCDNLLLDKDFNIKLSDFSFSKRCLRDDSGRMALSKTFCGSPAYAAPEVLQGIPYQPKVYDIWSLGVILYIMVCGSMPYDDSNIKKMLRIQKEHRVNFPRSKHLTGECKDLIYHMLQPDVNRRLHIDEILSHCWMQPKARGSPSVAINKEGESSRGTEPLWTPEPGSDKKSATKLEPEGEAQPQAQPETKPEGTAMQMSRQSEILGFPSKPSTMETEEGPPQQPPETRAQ
The note with it: at 0.1 µM.

For test [13], the target named is T3, Testis-specific serine/threonine-protein kinase 1 (Homo sapiens). The note with it: at 1 µM.
Test [14] has as its target T4, Testis-specific serine/threonine-protein kinase 2 (Homo sapiens) (UniProt Q96PF2).
T4 sequence (whole entry): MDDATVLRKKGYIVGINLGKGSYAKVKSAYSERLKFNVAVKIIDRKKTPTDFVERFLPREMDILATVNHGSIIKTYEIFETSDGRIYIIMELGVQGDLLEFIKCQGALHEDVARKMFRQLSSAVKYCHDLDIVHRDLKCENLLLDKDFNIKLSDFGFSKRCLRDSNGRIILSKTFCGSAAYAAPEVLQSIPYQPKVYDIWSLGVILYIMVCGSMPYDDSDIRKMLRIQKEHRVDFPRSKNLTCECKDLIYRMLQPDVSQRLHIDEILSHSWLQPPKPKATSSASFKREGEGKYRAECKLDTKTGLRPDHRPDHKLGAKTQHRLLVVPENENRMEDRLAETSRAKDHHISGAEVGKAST
As to conditions: at 0.1 µM.

The target in test [15] is T4, Testis-specific serine/threonine-protein kinase 2 (Homo sapiens). As to conditions: at 1 µM.
For test [16], the target named is Casein kinase I isoform alpha (Homo sapiens) (UniProt P48729). The note with it: at 0.1 µM.
Chain of Casein kinase I isoform alpha (Homo sapiens) (P48729 2-337 limits assumed): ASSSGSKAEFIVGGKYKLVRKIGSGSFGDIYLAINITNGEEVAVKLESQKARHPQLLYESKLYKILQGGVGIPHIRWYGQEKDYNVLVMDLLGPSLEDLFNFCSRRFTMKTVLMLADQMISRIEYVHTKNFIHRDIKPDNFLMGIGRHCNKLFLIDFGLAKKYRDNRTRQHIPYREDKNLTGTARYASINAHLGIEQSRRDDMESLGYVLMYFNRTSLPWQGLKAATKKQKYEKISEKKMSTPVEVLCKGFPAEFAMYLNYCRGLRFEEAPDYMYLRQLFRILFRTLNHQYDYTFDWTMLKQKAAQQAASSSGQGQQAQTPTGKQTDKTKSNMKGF
For test [17] the target is unchanged. As to conditions: at 1 µM.
For test [18], the target named is Casein kinase I isoform gamma-1 (Homo sapiens) (UniProt Q9HCP0). The note with it: at 0.1 µM.
Chain of Casein kinase I isoform gamma-1 (Homo sapiens) (Q9HCP0 whole entry, looked up, canonical isoform): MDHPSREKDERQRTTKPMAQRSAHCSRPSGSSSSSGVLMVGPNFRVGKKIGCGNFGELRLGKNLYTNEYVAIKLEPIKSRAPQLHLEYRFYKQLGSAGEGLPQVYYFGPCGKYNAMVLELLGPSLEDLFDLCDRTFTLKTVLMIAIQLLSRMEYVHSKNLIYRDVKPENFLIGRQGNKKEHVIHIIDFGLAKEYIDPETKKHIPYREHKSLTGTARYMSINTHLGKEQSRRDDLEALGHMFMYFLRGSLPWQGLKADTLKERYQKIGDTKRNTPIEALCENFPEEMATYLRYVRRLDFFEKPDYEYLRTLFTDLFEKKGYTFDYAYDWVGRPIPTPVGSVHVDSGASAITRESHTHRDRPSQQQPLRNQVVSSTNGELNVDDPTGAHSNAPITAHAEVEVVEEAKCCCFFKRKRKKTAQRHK
Test [19] has the same target. As to conditions: at 1 µM.
The target of test [20] is Casein kinase I isoform gamma-2 (Homo sapiens) (UniProt P78368). The note with it: at 0.1 µM.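 Note: values are mean inhibition figures reported as part of the GSK PKIS dataset.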
Chain of Casein kinase I isoform gamma-2 (Homo sapiens) (P78368 whole entry, looked up, canonical isoform): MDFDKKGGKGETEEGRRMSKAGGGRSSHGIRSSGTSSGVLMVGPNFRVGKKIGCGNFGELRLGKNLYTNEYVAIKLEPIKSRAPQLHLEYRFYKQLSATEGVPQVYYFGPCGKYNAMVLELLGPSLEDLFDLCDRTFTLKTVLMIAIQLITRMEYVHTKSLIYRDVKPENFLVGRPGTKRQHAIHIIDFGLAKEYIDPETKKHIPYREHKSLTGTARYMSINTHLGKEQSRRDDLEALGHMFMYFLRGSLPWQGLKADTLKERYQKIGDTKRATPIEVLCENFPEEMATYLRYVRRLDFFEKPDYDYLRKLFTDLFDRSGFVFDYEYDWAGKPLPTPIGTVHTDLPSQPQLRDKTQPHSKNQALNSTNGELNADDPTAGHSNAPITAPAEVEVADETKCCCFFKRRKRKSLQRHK

Chain of Serine/threonine-protein kinase pim-2 (Homo sapiens) (Q9P1W9 whole entry, looked up): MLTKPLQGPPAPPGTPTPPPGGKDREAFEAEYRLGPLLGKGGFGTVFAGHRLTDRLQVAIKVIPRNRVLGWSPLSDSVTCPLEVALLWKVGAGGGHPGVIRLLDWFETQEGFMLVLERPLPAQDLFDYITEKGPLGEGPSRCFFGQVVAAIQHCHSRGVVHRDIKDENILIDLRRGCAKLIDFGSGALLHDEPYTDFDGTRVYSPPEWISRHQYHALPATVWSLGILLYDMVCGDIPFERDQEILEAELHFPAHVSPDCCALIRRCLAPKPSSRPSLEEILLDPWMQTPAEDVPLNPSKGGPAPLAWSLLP

For orientation: inhibition means the relative decrease from the control value, in per cent. As for `Fc1ccc(-c2ncn(CCCN3CCOCC3)c2-c2ccncc2)cc1`, the inhibition in [1] is 0.84%; in test [2] it was -1.36%; in test [3] it was -2.93%; in [4], -0.65%; in test [5] it was -1.42%; in [6] it was -2.01%. The inhibition in test [7] was 3.56%; in test [8], -2.31%; in test [9], 2.48%; in [10], 1.21%; in [11] it was 0.48%; in [12] it was -0.41%. Besides, the inhibition was -0.42% in test [13]; -1.62% in test [14]; -0.63% in test [15]; 2.04% in [16]; 5.39% in test [17]; 0.8% in test [18]. For the same molecule, the inhibition in [19] was found to be 1.79%; in test [20], 1.74%.

In the case of `CCS(=O)(=O)c1ccc(OC)c(Nc2ncc(-c3cccc(-c4ccccc4F)c3)o2)c1`, the inhibition in test [1] is 0.73%; in test [2] it was 3.42%; in [3], 0.84%; in test [4], 0.06%; in [5], -0.29%; in [6] it was 0.43%. The inhibition in [7] is 2.58%; in [8], -1.84%; in test [9], 6.03%; in test [10], 0.72%; in test [11] it was 5.42%; in test [12], 0.94%. In addition, the inhibition in [13] is -0.72%; in [14], 0.42%; in [15], -0.69%; in [16], -0.76%; in test [17], 4.53%; in [18], 0.32%. The inhibition is 0.08% in test [19] and -0.86% in [20].

As for `NC(=O)c1cc(-c2ccncc2)cc(-c2ccccc2)c1N`, the inhibition was 0.75% in [1]; -4.72% in [2]; -1.81% in test [3]; 1.31% in test [4]; 2.24% in test [5]; 5.39% in [6]. Further, the inhibition in test [7] was 24%; in [8], 7.44%; in [9] it was 14.2%; in [10], 3.5%; in test [11], 9.27%; in [12], 3.7%. The inhibition in test [13] is 5.71%; in test [14] it was 2.4%; in test [15] it was 1.64%; in [16] it was 4.55%; in test [17], 7.76%; in test [18], 4.75%. Also, the inhibition in test [19] came to 5.37%; in test [20] it was 3.86%.

Turning to `C#Cc1cccc(Nc2ncnc3ccc(OCCCCNCCS(C)(=O)=O)cc23)c1`, the inhibition was -1.09% in test [1]; 6.18% in [2]; 36.2% in [3]; 2.33% in test [4]; 2.73% in test [5]; 8.26% in test [6]. In addition, the inhibition in test [7] amounted to 38.7%; in test [8], 5.71%; in [9], 27.5%; in test [10], 1.72%; in test [11], 8.32%; in test [12], 6.03%. In addition, the inhibition in test [13] amounted to 6.34%; in [14], 2.32%; in test [15], 2.71%; in test [16] it was 2.51%; in [17], 7.93%; in test [18] it was 0.79%. Moreover, the inhibition in test [19] amounted to 1.77%; in test [20], 0.57%.

As to `COC(=O)Nc1nc2ccc(Sc3ccc(NC(=O)Nc4cc(C(F)(F)F)ccc4F)cc3)cc2[nH]1`, the inhibition in test [1] was -0.09%; in [2], 1.76%; in test [3] it was 2.48%; in test [4], 0.03%; in [5] it was -0.97%; in test [6], 3.94%. Besides, the inhibition in [7] was 0.98%; in test [8], 4.86%; in test [9], 0.47%; in test [10] it was -0.64%; in test [11], 2.38%; in test [12], -0.48%. The inhibition in test [13] is -2.84%; in test [14], -0.2%; in [15], -1.84%; in test [16], -0.33%; in test [17], 1.98%; in [18], -0.12%. Besides, the inhibition in test [19] is 0.47%; in test [20], -0.85%.

For `COc1cc(Nc2ncc3c(C)nc(-c4cccc(Oc5ccccc5)c4)n3n2)cc(OC)c1OC`, the inhibition was 1.14% in test [1]; 0.34% in test [2]; -0.16% in [3]; -0.04% in test [4]; -1.56% in test [5]; 3.67% in test [6]. For the same molecule, the inhibition turned out to be 10.1% in test [7]; 1.91% in test [8]; 0.43% in [9]; 4.47% in test [10]; 28.8% in test [11]; 3.11% in [12]. For the same molecule, the inhibition is 5.53% in test [13]; 1.01% in test [14]; -1.11% in test [15]; 6.15% in test [16]; 3.63% in [17]; 1.67% in [18]. In addition, the inhibition in test [19] was determined as 3.71%; in [20] it was 0.59%.

With `c1ccc(Oc2ccc(Nc3ncc(-c4ccccc4)o3)cc2)cc1`, the inhibition was found to be 0.53% in [1]; 0.36% in test [2]; 1.18% in test [3]; 0.66% in test [4]; 0.94% in test [5]; 2.57% in [6]. The inhibition in [7] amounted to 3.12%; in test [8], 1.87%; in test [9], 1.2%; in test [10], 3.15%; in [11], 2.41%; in [12] it was 1.11%. In addition, the inhibition came to 1.56% in test [13]; 0.35% in test [14]; 0.74% in test [15]; 5.38% in test [16]; 7.2% in test [17]; 0.74% in test [18]. For the same molecule, the inhibition in test [19] turned out to be 2.02%; in [20], 0.49%.
